# Compounds with a hit are over-represented: about 19% of the library has one in this group of screens.
# Marburg entry inh: blocks Marburg virus binding to or entry into cells; Marburg virus pseudotyped entry inhibition, cell reporter; Potency, µM (titrated, usually from 37.8 µM), for inactives: top-dose activity change, negative = inhibition, actives largely listed as inhibitors; 300,000 tested, 1.8% active; AID 540276; calls by dose curve; tested in HEK293 cells; also: potency is read from the fitted curve at half-maximal effect; % is scaled to controls: 0 for no effect and ±100 for the full control effect
# Pf growth 48h: P. falciparum growth inhibition at 48 hours (one generation); P. falciparum luciferase growth in erythrocytes, 48 h; 310,000 tested, 5.9% active; Potency, µM (series often up to 28.7 µM), inactives show top-dose activity change, negative = inhibition, actives largely listed as inhibitors; also: potency is read from the fitted curve at half-maximal effect; % is scaled to controls: 0 for no effect and ±100 for the full control effect
#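 A one-generation exposure of luciferase-tagged malaria parasites in RPMI 1640/Albumax erythrocyte culture, 37 C and 5% CO2. Inhibition is inferred from decreased luminescence after adding detection reagent.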
# Lassa entry inh: blocks Lassa virus binding to or entry into cells. Lassa virus pseudotype entry inhibition, cell reporter. 300,000 tested, 1.2% active. Potency, µM (doses to about 37.9 µM), for the others: at the top dose activity change, negative = inhibition, actives largely listed as inhibitors; calls by dose curve; tested in HEK293 cells; also: potency is read from the fitted curve at half-maximal effect; % is scaled to controls: 0 for no effect and ±100 for the full control effect; nearly all actives have a fitted effect of over 50% in size
# Cycloheximide cs: affects cycloheximide protein synthesis inhibition readout, counter-screen; cell reporter, cycloheximide protein synthesis inhibition counterscreen; max response, %; 300,000 tested, 12% active; in the data active = max response mostly above about 13%, no sharp cut-off; inactive = mostly below about 14%; also: read at 38.3 µM for the half of the compounds with a filed dose; 0% is about no effect
# Shiga inhibitor: blocks Shiga toxin action in Vero cells; Vero cells, Shiga toxin protein synthesis inhibition reporter; inhibition, % at 38.7 µM; AID 2315; 290,000 tested, 9.2% active; in the data active = inhibition mostly above about 28%, no sharp cut-off; inactive = mostly below about 43%; also: 0% is about no effect
# Pf growth 96h: P. falciparum growth inhibition at 96 hour, primary screen for plastid delayed-death inhibitors. Potency, µM (series often up to 28.7 µM), without a hit: at the top dose activity change, negative = inhibition, usual class: inhibitors. 320,000 tested, 6.9% active. P. falciparum luciferase reporter growth, 96 h; also: potency is read from the fitted curve at half-maximal effect; % is scaled to controls: 0 for no effect and ±100 for the full control effect
#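 Two-generation exposure (96 h) targets delayed-death phenotype. Reporter parasites carrying integrated firefly luciferase, in red cells at 2% hematocrit and 0.05% parasitemia final, kept at 37 C, 5% CO2; luminescence loss indicates inhibition.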
# The depositor's hits bear a star; u = inconclusive; x = not tested or not shown; + = active, no number; [ ] = remark or other dose. Unless noted, calls follow the shape of the dose curve; as a rule, active = well fitted inhibition curve with a large enough effect; inconclusive = small, poorly fitted or top-dose-only effect, or another doubt; inactive = no such curve, though single readings can be large or run the other way.
SMILES,Marburg entry inh,Pf growth 48h,Lassa entry inh,Cycloheximide cs,Shiga inhibitor,Pf growth 96h
CCN(CC)CCCN(Cc1cc2ccc(C)c(C)c2[nH]c1=O)C(=O)NC1CCCCC1,u,u,-3%,-1,-15,9.3µM*
CCN(c1ccccc1)S(=O)(=O)c1cc(NC(=O)Nc2ccccc2C#N)ccc1Cl,16%,u,-2%,-5,-1,u
Cc1nc2ccccc2c(=O)n1/N=C/c1ccc(O)cc1,20%,-6%,-3%,1,17,53%
Cc1ccc(NC(=O)CN2C(=O)c3ccccc3Sc3ccc(C(=O)N4CCCC4)cc32)cc1,x,x,-8%[46.1 µM],x,x,x
CC(C)CCNC(=O)COC(=O)c1ccc(Br)o1,22%,x,2%,0,3,-14%
COc1ccc(OC)c(S(=O)(=O)NCc2nc3nc(C)cc(C)n3n2)c1,u,-7%,21%[46.1 µM],-2,21,13µM*
CCN(CC)c1ccc(S(=O)(=O)N2CCOCC2)cc1NC(=O)CSc1n[nH]c(N)n1,x,8%,x,45*,44*,1%
CCOC(=O)C1CCCN(C(=O)CCc2ccccc2)C1 (centres undefined),22%,8%,-29%,-1,-12,-3%
C/C(=N\NC(=O)c1ccccc1O)c1cccc(NC(=O)c2ccccc2)c1,x,u,x,19*,42*,u
O=C(NCc1ccccc1)Nc1cccn(Cc2ccccc2)c1=O,0%,-6%,u,13,-4,8%
COc1ccccc1OCc1csc(NC(=O)c2ccco2)n1,-8%,91%,3%,53*,98*,176%
COC(=O)CSc1nnc(SCc2ccccc2)s1,-10%,8%,-5%,2,15,u
CC(c1ccncn1)N(C)C(=O)c1ccc2oc(Cc3ccccc3)nc2c1 (centres undefined),u,-5%,1%,34*,50*,-16%
CCOC(=O)C1CCN(Cc2c(O)ccc3ccccc23)CC1,9%,u,-7%,9,-26,9.3µM*
CC(C(=O)N(C)C)N(C#N)c1nc(N(C)C)nc(N(C)C)n1 (centres undefined),u,6%,5%,-2,-10,-17%
O=C(CSC1c2ccccc2-c2ccccc21)N/N=C/c1ccccc1C(=O)O,-1%[46.1 µM],-11%,-6%,12,-19,u
O=C(c1ccc(Cl)cc1)C1CCCN(Cc2cnn(-c3ccccc3)c2)C1 (centres undefined),5.6µM*,-20%,-26%,-1,-3,29%
C/C(=N\NC(=O)c1ccccc1O)c1ccc(NC(=O)c2ccccc2)cc1,u,29%,u,38*,69*,-15%
COc1cccc(NC2SC(=O)N(c3ccccc3)C2=O)c1 (centres undefined),u,103%,21%,43*,61*,-1%
Clc1ccccc1-c1nnc2sc(-c3ccncc3)nn12,x,x,x,-4,-11,2%
CCOc1ccc(C(C)=O)cc1NC(=O)/C=C\C(=O)O,-1%,40%,-6%[46.1 µM],-2,-2,10µM*
COc1ccc(OC(=O)N2C/C(=C/c3ccccc3)C(=O)/C(=C\c3ccccc3)C2)cc1,u,x,7.1µM*,x,x,x
CC(=O)c1ccc(OC(=O)/C=C/c2ccccc2)cc1,x,20%,x,-2,10,10µM*
Cc1ccccc1Nc1c(-c2ccccc2)nc2cccc(C)n12,-14%[46.1 µM],x,-13%[46.1 µM],x,x,x
CCCc1c(C(=O)N/N=C/c2cccc3ccccc23)nnn1-c1nonc1N,x,-25%,x,-4,4,u
SMILES,Marburg entry inh,Pf growth 48h,Lassa entry inh,Cycloheximide cs,Shiga inhibitor,Pf growth 96h
CCNc1nc(NC(C)C)nc(Oc2ccc(OCCOc3ccccc3)nn2)n1,-5%,u,15%,-3,-16,x
COc1ccc(CN=CC2=C(O)CNC2=O)cc1,-4%,0%,12%,-5,-15,36%
COc1ccc2[nH]c3c(c2c1)CCC/C3=N\N,u,40%,u,9.7*,8,77%
CC(Sc1ccccn1)C(=O)Nc1ccc(S(N)(=O)=O)cc1 (centres undefined),-2%,x,3%,1,-1,-6%
COc1cccc(/C=C2\SC(=O)N(CCC(=O)NC3CCS(=O)(=O)C3)C2=O)c1 (centres undefined),x,-3%,x,-4,28,9.3µM*
COc1ccc(Cl)cc1NC(=O)c1ocnc1C,-16%,-2%,3%,-4,-15,1µM*
Cc1ccc(NC(=O)C2CC(=O)N(c3ccc4c(c3)OCCO4)C2)nc1 (centres undefined),u,7%,-3%[46.1 µM],x,x,8%
O=C(Nc1ccccc1N1CCCCC1)c1ccc(Cl)cc1,-18%,x,6%,15,22,-9%
C(=N\N(c1ccccc1)c1ccccc1)/c1ccc(N2CCOCC2)s1,u,u,-18%,1,0,8.3µM*
O=C(O)C1NCCc2ccccc21 (centres undefined),1%,u,8%,-6,-5,25%
CC(=O)N1c2ccccc2Sc2ccccc21,x,0%,x,0,-7,u
Cc1ccc(CNC(=O)C2CCN(S(=O)(=O)c3c(C)noc3/C=C/c3c(C)cc(C)cc3C)CC2)cc1,x,x,20%[46.1 µM],x,x,x
COc1ccc(Cl)cc1NC(=O)Nc1cc(C)on1,x,192%,x,36*,61*,u
O=C(CN(C(=O)CNC(=O)c1ccco1)c1ccc2c(c1)OCO2)NC1CCCCC1,4%,-28%,-3%,12,5,0%
COC(=O)c1cc2oc(C)cc2n1CC(=O)Nc1ccc(OC)c(OC)c1OC,8%,1.7µM*,x,-3,-4,u
COCCNC(=S)N1CCN(c2cccc(C(F)(F)F)c2)CC1,-5%[46.1 µM],-4%,-10%,-2,-11,u
CC1=C(C(=O)OC2CCCCCC2)C(c2ccc(C)o2)C2=C(CCCC2=O)N1 (centres undefined),u,u,u,9,+,92%
CCN(CC)c1ccc(C2Nc3cccc4cccc(c34)N2)c(O)c1,u,3.7µM*,-2%,27*,51*,-21%
CCc1ccccc1NC(=O)CC(C)S(=O)(=O)c1ccc2c(c1)NC(=O)CO2 (centres undefined),x,x,11%[46.1 µM],x,x,x
COc1ccc(CC(=O)Nc2cccc(C(=O)O)c2C)cc1,u,111%,u,15*,1,u
O=C(O)c1cnn2c1NC(c1ccc(F)cc1)CC2C(F)(F)F (centres undefined),u,20%,7%,8,-7,x

# Bioassay records from PubChem BioAssay.
